Assay results from article PMC4552634, “A New Set of Chemical Starting Points with Plasmodium falciparum Transmission-Blocking Potential for Antimalarial Drug Discovery” (PLoS ONE, 2015).
About 3,200 (25%) of roughly 13,000 compounds showed an effect of 50% or more. This is one part of the list.

test system: P. falciparum stage V gametocytes; design: BacTiter-Glo ATP luminescence viability of purified stage V gametocytes in 384-well plates, per cent inhibition versus DMSO; details: 48 h, 5 µM; inhibitor

Compound | % Inhibition
O=C(C=Cc1ccc(F)c(Br)c1)N1CCC(CN2CCC(c3c[nH]c4ccccc34)CC2)CC1 [TCMDC-139914] | -25.75%
COc1cc(NC2=NS(=O)(=O)c3cc(Cl)ccc3N2C)cc(OC)c1OC [TCMDC-134208] | 87.41%
COc1ccc(-c2cncc3ccc(C(=O)NCCCn4ccnc4)nc23)cc1 [TCMDC-125412] | 77.43%
Cc1cccc(C)c1CNc1cccc(-c2nc(C)c(C)[nH]2)c1 [TCMDC-133434] | -88.3%
CC1(C)NC(N)=NC(=N)N1OCc1ccc(-c2ccccc2)cc1 [TCMDC-131591] | -7.815%
O=C(Nc1ccc(OC2CCN(Cc3ccc(F)cc3)C2)c(Cl)c1)c1ccccc1 (centres unmarked) [TCMDC-133762] | 42.11%
COc1cc(Cc2cnc(N)nc2N)ccc1OCc1cccc(Oc2ccccc2)c1 [TCMDC-138681] | -11.55%
Cc1cccc2[nH]c(-c3cccc(-c4ccc(NC(=O)c5ccoc5)cc4)c3)nc12 [TCMDC-136847] | 83.68%
COc1cc(CNCCCCCCNCc2cc(OC)cc3ccccc23)c2ccccc2c1 [TCMDC-137823] | 16.43%
CCCCCCCc1ccc(-c2c(C)[nH]c(C)c(Cl)c2=O)cn1 [TCMDC-135816] | 34.89%
c1ccc2[nH]c(CN(Cc3nc4ccccc4[nH]3)Cc3nc4ccccc4[nH]3)nc2c1 [TCMDC-124132] | -49.22%
COc1cc2c(cc1C(F)(F)F)N(C(=O)Nc1cc(F)cc(-c3cccnn3)c1)CC2 [TCMDC-139045] | -0.3523%
CCOC(=O)N1NC(=O)N(c2ccccc2)C1(c1ccccc1)c1ccccc1 [TCMDC-142002] | -11.41%
O=C(CNc1ccc(Cl)c(S(=O)(=O)N2CCCC2)c1)Nc1ccc(Br)cc1F [TCMDC-125102] | 24.63%
N#Cc1cccc(NC(=O)Nc2ccc(CC(=O)N3CCc4cc(Cl)c(N5CCN(C/C=C/c6ccccc6)CC5)cc43)cc2)c1 [TCMDC-139476] | 12.28%
O=C(/C=C/c1ccc(Cl)cc1)NCCCCCN1CCC(C(=O)Nc2ccc(Cl)c(Cl)c2)CC1 [TCMDC-136123] | -40.47%
CC(C)Cn1ncc2c3c(N)nc(N)nc3ccc21 [TCMDC-137970] | 3.163%
Cc1cc(N(C)CCN(C)C)nc(Nc2ccc(Br)cc2)n1 [TCMDC-137013] | 18.91%
CC(C)CCN1CCC(Oc2ccc(NC(=O)c3ccsc3)cc2Cl)CC1 [TCMDC-133973] | 36.47%

Compound | % Inhibition
Fc1ccc(Nc2ccnc3cc(-c4cccc(CN5CCCCC5)c4)ccc23)c(Cl)c1 [TCMDC-138418] | 24.75%
CCCCNCc1ccc(-c2nc(CN(C(=O)Nc3cc([N+](=O)[O-])ccc3F)C3Cc4ccccc4C3)cs2)cc1 [TCMDC-141640] | 54.3%
CCN1C(c2ccc(Cl)cc2)C(CNCc2ccccc2O)CC1(C)CO (centres unmarked) [TCMDC-124672] | -22.05%
Cc1onc(-c2ccccc2)c1-c1nc(NCCC(c2ccccc2)c2ccccc2)no1 [TCMDC-134203] | 3.551%
Cc1cc2ncn(-c3ccnc(N4CCN(CCCN5CCCC5)CC4)n3)c2cc1C [TCMDC-136311] | 9.256%
COc1cccc(-c2ccc(C(=O)NCC3CCCN(Cc4cccc(C(F)(F)F)c4)C3)s2)c1 (stereo not drawn) [TCMDC-134361] | 72.66%
FC(F)(F)c1ccc2c(NCCNc3ccnc4cc(C(F)(F)F)ccc34)ccnc2c1 [TCMDC-137881] | -4.365%
O=C(Nc1ccc(Cl)cc1)Nc1ccc(-c2cccc(-c3nc4ccccc4[nH]3)c2)cc1 [TCMDC-133187] | -14.37%
COc1ccc(CN2CCC(CNCCc3ccccc3Oc3ccccc3)CC2)cc1 [TCMDC-141350] | 98.78%
CNC(=O)Cc1ccc(C(=O)Nc2cccc(-c3ccc(-c4nc5cccc(C)c5[nH]4)s3)c2)cc1 [TCMDC-137076] | -37.06%
COc1ccc(-c2nc(NCc3ccccc3)c3cc(OC)c(OC)cc3n2)cc1 [TCMDC-132018] | 17.4%
CCc1cn2c3c(cc(C(=O)N[C@@H](Cc4cccc(Cl)c4)[C@H](O)CNC4CC4)cc13)N(C)S(=O)(=O)CC2 [TCMDC-135648] | 29.4%
CCOc1ccccc1CNc1nccc(NCc2ccccc2OC)n1 [TCMDC-135119] | 40.21%
O=C(NC1CCN(Cc2ccccc2)CC1)c1csc2nc(-c3ccc(Cl)cc3)cn12 [TCMDC-133071] | -8.625%
O=C(C=Cc1ccc(Cl)c(Cl)c1)NCCCCCN1CCCC(CCCNS(=O)(=O)c2ccc(Br)cc2)C1 (stereo not drawn) [TCMDC-139592] | 37.84%
CN(CCCCCNC(=O)/C=C/c1ccc(Cl)c(Cl)c1)CCCCc1c[nH]c2ccccc12 [TCMDC-139328] | -28.14%
CC(C)(Cc1ccc(Cl)cc1)NCCCCCCNCCc1ccc(O)c(O)c1 [TCMDC-131277] | 114.6%
O=C(Nc1ccc(F)cc1)c1nc2ccccc2nc1Cl [TCMDC-124769] | 24.46%
CCNCc1ccc(-c2cc3ncnc(Nc4ccc(OCc5cccc(F)c5)c(Cl)c4)c3s2)[nH]1 [TCMDC-135542] | -36.05%
